Reference: PubChem BioAssay AID1851 (National Center for Advancing Translational Sciences (NCATS), 2009)
Hit rate of the full screen: of about 16,000 compounds, about 5,100 (32%) were called active. Inconclusive results (about 25%) are left out. Some of the results follow. Unmarked numbers belong to inactive results. Calls follow the shape of the dose curve; as a rule, active = well fitted curve in the direction sought with a large enough effect; inconclusive = small, poorly fitted or top-dose-only effect, or effect the other way; inactive = no such curve, though single readings can be large or run the other way.

molecular target: Cytochrome P450 3A4 (Homo sapiens) (UniProt P08684); assay: Cytochrome panel assay with activity outcomes; settings: recombinant CYP, pro-luciferin dealkylation, luminescence, p450-cyp3a4; series mostly up to 57.1 µM; activity, negative = inhibition: at the top concentration
Sequence (P08684 whole entry, looked up): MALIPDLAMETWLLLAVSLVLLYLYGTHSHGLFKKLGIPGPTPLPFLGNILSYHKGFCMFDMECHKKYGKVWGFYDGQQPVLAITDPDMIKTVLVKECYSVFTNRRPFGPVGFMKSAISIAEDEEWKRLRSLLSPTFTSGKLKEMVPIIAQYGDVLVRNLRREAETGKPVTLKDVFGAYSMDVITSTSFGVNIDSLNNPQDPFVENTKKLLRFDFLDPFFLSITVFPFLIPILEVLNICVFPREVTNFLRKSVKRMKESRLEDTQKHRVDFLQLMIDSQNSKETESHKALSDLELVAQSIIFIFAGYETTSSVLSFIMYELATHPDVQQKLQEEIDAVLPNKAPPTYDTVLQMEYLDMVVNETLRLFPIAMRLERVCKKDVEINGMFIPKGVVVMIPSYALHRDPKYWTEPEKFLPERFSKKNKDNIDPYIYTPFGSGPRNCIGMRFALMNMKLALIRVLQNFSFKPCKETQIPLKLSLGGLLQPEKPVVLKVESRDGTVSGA
% is scaled to controls: 0 for no effect and ±100 for the full control effect.

SMILES | activity, negative = inhibition | AC50
CC(C)c1cc(CN(C)C)c(O)c(C(C)(C)C)c1 | -5.68% [at 11.4 µM] | 
O=C1NC(c2cccc([N+](=O)[O-])c2)=CCN1c1ccccc1O | -24.7% | 
Cc1c(C(=O)NN2CCOCC2)nn(-c2ccc(Cl)cc2Cl)c1-c1ccc(I)cc1 | -26.3% | 
O=c1c(CCc2ccccc2)nc2cncnc2n1Cc1ccccc1Cl |  | 15.8 µM (active)
O=C(CSc1ccc(Cl)cc1)Nc1cccc(-c2nc3ncccc3o2)c1 |  | 12.6 µM (active)
O=C(c1ccccc1Nc1ccc(SC(F)F)cc1)N1CCCCC1 |  | 14.1 µM (active)
O=C(c1cccc(F)c1)N1CCC2(CCCN(c3ncccn3)C2)CC1 | -1.46% | 
FC(F)(F)c1ccccc1-c1nc(Nc2ccncc2)c2ccccc2n1 |  | 0.631 µM (active)
CCOC(=O)N1CCN(S(=O)(=O)Cc2ccccc2)CC1 | -5.12% | 
O=C(c1cnccn1)N1CCC2(CCCN(c3cccc(-c4ccccc4)c3)C2)CC1 |  | 2 µM (active)
CC1(C)CC(=O)C(CCCN2C(=O)c3ccccc3C2=O)C(=O)C1 | -15.9% | 
Cc1cccc2c1OCC/C2=N\NC(=O)COc1ccccc1Cl | 0.168% | 
O=C(O)CC[P+](c1ccccc1)(c1ccccc1)c1ccccc1 | 9.68% [at 11.4 µM] | 
CC1=NNC(=S)NCCCN2CCN(CCCNC(=S)NN=C(C)C=NNC(=S)NCCCN3CCN(CCCNC(=S)NN=C1)CC3)CC2 | -1.88% [at 11.4 µM] | 
COc1ccc(Cl)cc1NC(=O)CN1C(=O)CSC1=O |  | 7.94 µM (active)
N=c1c(C(=O)NC2CCCC2)cc2c(=O)n3ccccc3nc2n1C1CCCC1 | 6.82% | 
CCCNC(=O)Nc1ccc2c(c1)nc(C)n2C | 16.3% | 
COC(=O)c1c(-n2c(C)cc(C=O)c2C)sc2c1CCCC2 |  | 7.08 µM (active)
CC(=O)c1cccc(NC(=O)/C(=C\c2ccco2)NC(=O)c2cccs2)c1 |  | 20 µM (active)

SMILES | activity, negative = inhibition | AC50
Cc1[nH]nc2nc(SCC(=O)NCC3CCCO3)n(-c3ccc(Br)cc3)c(=N)c12 (configuration not stated) |  | 11.2 µM (active)
CCC(=O)Nc1ccc(C(=O)OCC(=O)c2ccc(C)c([N+](=O)[O-])c2)cc1 |  | 7.94 µM (active)
CCCc1nnc(NC(=O)Cn2cnc3ccccc3c2=O)s1 | -10.1% | 
Cc1ccccc1CS(=O)(=O)Cc1ccc(C(=O)NCc2cccnc2)o1 |  | 0.891 µM (active)
CCCn1nc2cc(C(=O)NCc3ccccc3OC)ccc2c1OCC | -3.81% [at 2.29 µM] | 
CCOC(=O)C(NC(=O)CC)(Nc1sc2c(c1C(=O)OC)CCN(C)C2)C(F)(F)F (configuration not stated) |  | 12.6 µM (active)
CCOC(=O)Cc1csc(NS(=O)(=O)c2ccccc2)n1 | 6.45% [at 2.29 µM] | 
Cc1cnc(CNc2nc(-c3ccc4c(c3)OCO4)nc3ccccc23)cn1 |  | 0.794 µM (active)
Nc1nc(N)c2nn(-c3ccc(C(=O)O)cc3)nc2n1 | -6.41% [at 11.4 µM] | 
Cc1ccccc1N1CCN(C(=O)c2ccccc2NC(=O)/C=C\C(=O)O)CC1 | -14.2% | 
CCn1c(SCc2ccc(C)cc2)nnc1-c1nn(-c2ccccc2)ccc1=O |  | 8.91 µM (active)
COc1ccccc1N1CCN(C[C@@H]2CN3C(=O)N(C)c4ccccc4C3=N2)CC1 |  | 15.8 µM (active)
CCc1ccc(CN(C(=O)c2cc3ccccc3oc2=O)C2CCS(=O)(=O)C2)cc1 (configuration not stated) |  | 14.1 µM (active)
COc1ccc(-n2c(=O)cnc3cnc(N4CCOCC4)nc32)cc1 | -13.4% | 
Fc1ccc(Nc2nc(-c3ccoc3)nc3ccccc23)cc1 |  | 3.98 µM (active)
O=C(c1csnn1)N1CCC2(CC1)CN(Cc1cc(C(F)(F)F)cc(C(F)(F)F)c1)C2 | -23.4% | 
O=C(Nc1ccccc1-c1nc2ccccc2[nH]1)c1ccc(S(=O)(=O)N2CCCCC2)cc1 | -23.2% [at 2.29 µM] | 
CCCS(=O)(=O)N1CCCC(C(=O)NCCCN2CCN(c3ccccc3F)CC2)C1 (configuration not stated) | -20.6% | 
O=C(Nc1ccc(F)cc1)c1cc(S(=O)(=O)N2CCCCC2)cs1 |  | 14.1 µM (active)

SMILES | activity, negative = inhibition | AC50
Cc1cccc(CNc2ncncc2-c2ccc(C(=O)N(C)C)cc2)c1 |  | 0.631 µM (active)
Cc1occc1C(=O)NNC(=O)c1ccc(F)cc1 | 18.8% | 
CC[C@@H]1OC(=O)[C@H](C)[C@H](O[C@@H]2C[C@](C)(OC)[C@H](O)[C@H](C)O2)[C@H](C)[C@H](O[C@@H]2O[C@@H](C)C[C@@H](N(C)C)[C@@H]2O)[C@](C)(O)C[C@H](C)[C@@H]2N[C@H](COCCOC)O[C@H]([C@@H]2C)[C@]1(C)O | 6.81% [at 25.6 µM] | 
CC(C)C(=O)NC(=S)Nc1ccccc1C(=O)Nc1ccccc1 | 11.2% [at 2.29 µM] | 
O=c1c(-c2ccccc2)nc2cnc(N3CCNCC3)nc2n1Cc1ccc(F)cc1 |  | 3.16 µM (active)
COc1ccc(C(=O)N2CCC3(CC2)CN(C(=O)NC(C)C)C3)cc1 | -12.2% | 
CN(C)c1ncc2nc(-c3ccccc3)c(=O)n(C3CC3)c2n1 | -24.9% | 
c1cc(-c2sc(-c3ccncc3)c(-c3ccncc3)c2-c2ccncc2)ccn1 |  | 0.316 µM (active)
COc1ccc2[nH]cc(CCNc3ncncc3-c3ccccc3C(F)(F)F)c2c1 |  | 0.251 µM (active)
c1cncc(-c2ccc3ncnc(N4CCNCC4)c3c2)c1 |  | 12.6 µM (active)
Cc1c(NC(=O)CSc2nnnn2C)c(=O)n(-c2ccccc2)n1C | -2.31% [at 2.29 µM] | 
CCCCCCCCCCCCC/C=C\[C@@H](O)[C@H](CO)NC(C)=O | -16.3% | 
O=C1C[C@@H](O)[C@@H](O)[C@H]2[C@@H]3C(=O)N(Cc4ccc5c(c4)OCO5)C(=O)[C@@H]3CC[C@H]12 |  | 3.98 µM (active)
CCCN1C(=O)C(Cc2nc3ccccc3c(=O)n2C)c2ccccc21 (configuration not stated) |  | 7.94 µM (active)
COc1ccc(CC(=O)Nc2ccc(-c3nnc(-c4ccccc4)o3)cc2)cc1 | 7.9% | 
C=CCn1c(SCC(=O)Nc2c(C)n(C)n(-c3ccccc3)c2=O)nc2sc(C)c(-c3ccccc3)c2c1=O |  | 2.51 µM (active)
Cc1noc(C)c1C(=O)N1CCC2(CCN(C(=O)NC(C)C)CC2)CC1 | -8.24% | 
C[C@H]1COC(=O)[C@H]2CCCN2C(=O)[C@@H](C)COC(=O)[C@H](Cc2ccccc2)NC1=O | -25.7% [at 11.4 µM] | 
CC1CCN(CCCn2c(=S)[nH]c3ccc(N4CCOCC4)cc3c2=O)CC1 | -10.7% | 
